Assay results taken from PubChem BioAssay AID2315 (National Center for Advancing Translational Sciences (NCATS), 2010).
Values joined by “and” are separate entries in the source; they are usually repeats but may differ in a detail not shown here. Identical values can stand only once. The campaign covered roughly 290,000 compounds. About 27,000 (9.3%) were called active. The full list was thinned out, with actives kept by preference. Unmarked numbers belong to inactive results. No stated cut-off is given here; in the data, active means inhibition mostly above about 28% (no sharp cut-off); inactive means mostly below about 43%.

experiment: A qHTS for Small Molecule Inhibitors of Shiga Toxin; conditions: Vero cells, Shiga toxin protein synthesis inhibition reporter; at 38.7 µM, hits give high values; further: 0% is about no effect

Row | Compound | inhibition
1 | O=C(Nc1nnc(-c2ccccc2F)s1)c1ccccc1F | 58% (active)
2 | O=C(CN1C(=O)c2cccnc2Oc2ccc(Cl)cc21)Nc1ccc(F)cc1 | -1.35%
3 | CCc1nonc1NC(=O)c1oc2ccc(Cl)cc2c1C | 1.67%
4 | O=C(/C=C/Nc1ccccc1)c1cnc(-c2ccccc2)s1 | -10.9%
5 | CCOC(=O)/C(C#N)=C\c1c(C)cc(C)c(COC(C)=O)c1C | 30.8% (active)
6 | Cc1cnc(CN(C)C(=O)CC2C(=O)NCCN2Cc2cccc(F)c2F)[nH]1 (stereo not given) | -27.4%
7 | CCOC(=O)C1=C(c2ccccc2)NC(=S)NC1c1ccc(Cl)cc1 (stereo not given) | -13.4%
8 | CCOC(=O)c1cnc2ccc(F)cc2c1Nc1ccc2c(c1)OCCO2 | 35% (active)
9 | CCn1nc(C)c(CNC(=O)C2CCC(=O)N(Cc3cccc(F)c3)C2)c1C (stereo not given) | -13.2%
10 | C=CCNC(=O)c1ccc(C)c(Br)c1 | 19.7% (active)
11 | COc1ccc(N(CC(=O)N2CCOCC2)S(=O)(=O)c2ccccc2)cc1Cl | -9.7%
12 | O=C(CCCc1ccccc1)NCc1ccccc1 | 39.1% (active)
13 | CCn1cc(CN2CCN(CC(C)(C)C)C(CCO)C2)c2ccccc21 (stereo not given) | 8.71%
14 | COc1cccc(CNS(=O)(=O)c2ccc3c(c2)CC(C)N3C(C)=O)c1 (stereo not given) | -5.4%
15 | COC(=O)Cc1[nH]n(-c2nc3ccccc3s2)c(=O)c1C(C)=Nc1ccc(OC)cc1 | 38.9%
16 | COc1ccccc1C1CCN(C(=S)Nc2ccc(Br)cc2)CC1 | 47.5% (active)
17 | Nc1ccn(C2CC(O)C(CO)O2)c(=O)n1 (stereo not given) | -2.7%
18 | Cc1cccc(NC(=O)c2sc(-c3ccccc3)nc2-c2ccc([N+](=O)[O-])cc2)c1 | -1.42%
19 | COc1ccc(-c2ccnc(SCC(=O)N3CCOCC3)n2)cc1 | 19.9%
20 | COC(=O)c1cc(NC(=O)C2C3C=CC(C3)C2C(=O)O)cc(C(=O)OC)c1 (stereo not given) | -19%
21 | S=c1[nH]c(-c2cccs2)cn1-c1ccccc1 | 58.2% (active)
22 | Cc1ccccc1CN1CCNC(=O)C1CC(=O)NCCC1=CCCCC1 (stereo not given) | -8.04%
23 | CCc1ccc(NC(=O)CN2CCC(C(=O)c3ccc(OC)cc3)CC2)cc1 | -10.2%
24 | CCOC(=O)c1c(-c2ccccc2)oc2cc(Br)c(O)cc12 | -8.35%
25 | O=c1c(-c2cccc(Cl)c2)c[nH]n1-c1ccccc1 | 77.1% (active)

Row | Compound | inhibition
26 | CCc1ccc2[nH]c(=O)c(Cc3ccccc3)c(O)c2c1 | -8.55%
27 | O=C(CCCCCNC(=O)c1ccccc1)N/N=C/c1ccccc1 | 11%
28 | CCCn1c(=N)n(CC(=O)c2ccc(Cl)c(Cl)c2)c2ccccc21 | -3.46%
29 | O=C(CNC(=O)c1cc2c(s1)CCC2)Nc1ccccc1Br | 61.2% (active)
30 | O=C(C1CCCO1)N1CCN(S(=O)(=O)c2ccc(Br)cc2)CC1 (stereo not given) | -30%
31 | CCN(CC)CCn1cnc2c1c(=O)[nH]c(=O)n2Cc1ccccc1 | -12.7%
32 | Cc1[nH]n(-c2ccc([N+](=O)[O-])cc2)c(=O)c1C=NCCN1CCN(C(=O)c2ccccc2F)CC1 | -12.7%
33 | Cc1nn(-c2ccccc2)c(-n2cccc2)c1C(=O)O | -10.5%
34 | O=C1C2C(c3ccccc3)CC=CC2C(c2ccoc2)N1Cc1ccccc1 (stereo not given) | -1.21%
35 | COc1ccc(-n2ncc3c(SCC(=O)NNC(C)=O)ncnc32)cc1 | 25.6% (active)
36 | O=C(Nc1cccc(OC(=O)N2CCCCC2)c1)N1CCOCC1 | -5.26%
37 | COc1ccc(C2CC(c3cccs3)=NN2c2ccc(F)cc2)cc1OC (stereo not given) | 26.5%
38 | COc1ccc(-c2cc(=O)oc3cc(OC(C)C(=O)NCC4CCC(C(=O)O)CC4)ccc23)cc1 (stereo not given) | -4.72%
39 | Clc1cccc(Cl)c1OCCOCCNCc1ccccc1 | 1.14%
40 | CCc1ccc(OC(C)C(=O)Nc2ccc(S(=O)(=O)Nc3cc(C)on3)cc2)cc1 (stereo not given) | -9.78%
41 | O=C(Nc1cc2ccccc2oc1=O)C1CCCCC1 | 55.5% (active)
42 | COC(=O)CSc1nc(C)c2ccc(OC)cc2n1 | 44.6% (active)
43 | Cc1cc(NC(=O)[C@H](C)NC(=O)c2ccco2)ccc1Br | 4.7%
44 | Cc1noc(C)c1COc1cccc(C(=O)Nc2cccnc2)c1 | -6.89%
45 | Cc1ccc(-n2c(SCC(=O)NCCC3=CCCCC3)nc3n[nH]c(C)c3c2=N)cc1Cl | -4.66%
46 | CCCOc1cccc(C(=O)Nc2ccccc2C(=O)N2CCN(C)CC2)c1 | 1.15%
47 | Cn1nc(-c2ccccc2)c2cc([N+](=O)[O-])ccc21 | -6.77%
48 | O=C(CNC(=O)COc1ccccc1)NCCc1ccccn1 | -6.4%
49 | COc1ccccc1C(=O)NC(=S)Nc1ccccc1N1CCCCC1 | 39.8% (active)
50 | O=C(NC(=O)c1cc(OCC(F)(F)F)ccc1OCC(F)(F)F)Nc1ccccc1 | 27.7%

Row | Compound | inhibition
51 | O=c1c2ccccc2nc(N/N=C/c2ccccc2)n1O | 4.04%
52 | Cc1c(C(C)(C)O)[nH]c2ccc(C#N)cc12 | 7.17%
53 | O=C(O)Cc1csc(-c2cccc(Oc3ccccc3)c2)n1 | -2.34% and 18.5%
54 | COc1cccc(N(CC(=O)Nc2cccc(F)c2)S(C)(=O)=O)c1 | 12.9%
55 | O=C(OCC(=O)c1cccs1)C1=COCCO1 | 98.9% (active)
56 | CC(C)COC(=O)c1ccc(NC(=O)C2C3C=CC(C3)C2C(=O)O)cc1 (stereo not given) | 77.2% (active)
57 | COc1ccccc1NC(=O)C(C)OC(=O)CC1CCCC1 (stereo not given) | -16.1%
58 | Cc1ccc(C(CNC(=O)Nc2cccc(C)c2)N2CCN(C)CC2)cc1 (stereo not given) | 1.35%
59 | C=CCC1=C/C(=C\c2c(N)n3nc(CC(=O)N4CCOCC4)sc3nc2=O)C=C(OC)C1=O | -1.44%
60 | COc1ccc(C(CNC(=O)COc2ccccc2OC)N2CCCCC2)cc1 (stereo not given) | -20.7%
61 | CCC(C)[C@H]1COCCS(=O)(=O)N1Cc1ccc(C)cc1 (stereo not given in full) | -2.97%
62 | CCCN1CCN(C(=O)CCCNC(=O)c2ccc(Cl)cc2)CC1 | -8.41%
63 | Nc1ccc(-c2sc(N)nc2-c2ccccc2)cc1 | -12.4%
64 | CCc1ccc(S(=O)(=O)Nc2cc3c(cc2N2CCCCC2)n(C)c(=O)c(=O)n3C)cc1 | -14.2%
65 | O=C(c1cc2ccccc2s1)N1CCN(c2ccccn2)CC1 | 9.52%
66 | COc1ccc(OC(C)C(=O)NCCc2nc3ccccc3[nH]2)cc1 (stereo not given) | -1.88%
67 | O=C(NCC1CCC(C(=O)O)CC1)OCc1ccccc1 (stereo not given) | -15.3%
68 | CCOc1ccc(Nc2nc(Cl)nc(N3CCN(c4ccc(OC)cc4)CC3)n2)cc1 | -1.73%
69 | O=C(N/N=C/c1ccc([N+](=O)[O-])o1)c1cn(-c2ccccc2)nc1-c1ccc(F)cc1 | 8.71%
70 | COc1cc(/C=N/NC(=O)c2ccccc2)ccc1OS(=O)(=O)c1ccccc1 | 31% (active)
71 | CN(Cc1ccccc1)S(=O)(=O)c1nnc(NC(=O)c2ccccc2F)s1 | -6.12%
72 | COc1cc(NC(=O)C2=CC(c3ccco3)=NS(=O)(=O)N2C)cc(OC)c1OC | -2.22%
73 | O=C(N/N=C/c1ccc(O)c2ccccc12)c1cccnc1 | 24.3%
74 | O=c1[nH]c2cccnc2n1-c1ccc([N+](=O)[O-])cc1 | 6.32%
75 | COc1ccc2oc(=O)cc(-c3cc4ccccc4o3)c2c1 | -7.01%

Row | Compound | inhibition
76 | CN(C)c1cccc(C(=O)N2CCC(n3nccc3NC(=O)C3CCOC3)CC2)c1 (stereo not given) | -1.93%
77 | O=C(N/C(=C\c1ccc(O)cc1)C(=O)N1CCCCC1)c1ccccc1 | 11.3%
78 | CC(=O)Nc1ccc(CC#N)cc1 | -1.48%
79 | N/C(=N\OC(=O)CC1CCCCC1)c1ccccc1 | 107% (active)
80 | O=C(Nc1nnc(C2CC2)s1)C1=NN(C2CCS(=O)(=O)C2)C(=O)CC1 (stereo not given) | -18%
81 | COc1cc(NC(=O)CCNC(=O)Cn2ccc3ccccc3c2=O)cc(OC)c1OC | 11.7%
82 | Fc1ccc2nc(Nc3nc4c(s3)CCCC4)sc2c1 | 72.1% (active)
83 | Cc1ccc(N(Cc2ccccc2O)C(=O)c2ccccc2F)cc1 | -2.19%
84 | Cc1nn(Cc2ccccc2)c(C)c1NS(=O)(=O)c1ccccc1 | -5.63%
85 | COc1ccc(S(=O)(=O)NCCc2cc3ccc(C)c(C)c3[nH]c2=O)cc1 | 1.8%
86 | CC(C)CNS(=O)(=O)c1ccc(C(=O)Nc2ccc3c(c2)OCO3)cc1 | -14.7%
87 | Cc1ccccc1CC1(CO)CCCN(C(=O)c2cc(-c3ccccc3)no2)C1 (stereo not given) | 51%
88 | COc1ccc([N+](=O)[O-])cc1C1NN=C(c2cccc3ccccc23)S1 (stereo not given) | -12.5%
89 | CCCCNC(=O)CCn1nc(-c2ccc(Cl)cc2)ccc1=O | -6.39%
90 | CCCCC1(C(=O)OCC)NC(c2ccc(O)cc2)C2C(=O)N(c3ccccc3)C(=O)C21 (stereo not given) | -10.2%
91 | Cc1cc(C)cc(OCC(=O)NNC(=O)c2cc3ccccc3oc2=O)c1 | 38.5%
92 | CCN(CC)S(=O)(=O)c1ccc(NC(=O)c2cccnc2Cl)c(NC(=O)c2cccnc2Cl)c1 | -4.86%
93 | Cc1cc2oc(=O)cc(CN3CCN(Cc4ccccc4)CC3)c2cc1C | -3.23%
94 | Cc1ccc(N(Cc2cc(=O)[nH]c3ccccc23)C(=O)CCl)cc1 | -5.41%
95 | COC(=O)C(CC(C)C)NS(=O)(=O)c1cc(Br)ccc1Br (stereo not given) | 40.7%
96 | COc1cc(CC(=O)N2CCC(n3nccc3NC(=O)C3CC3)CC2)cc(OC)c1OC | -10.9%
97 | N/C(=N\OC(=O)/C=C/c1ccccc1)c1ccc(Br)cc1 | 6.16%
98 | CC(C)(c1ccccc1)c1ccc(OCCN2CCCC2)cc1 | -9.76%
99 | CC(=O)Nc1ccc(NC(=O)CCCNC(=O)c2ccc(Cl)cc2)cc1 | 3.88%
100 | CCN(C(=O)COc1ccc(C(=O)c2ccccc2)cc1)c1ccccc1 | -10.2%
